Six1-Eya2 blk = blocks human Six1 binding to Eya2 | 360,000 tested, 0.56% active | AlphaScreen GST-Six1/His-Eya2 binding, biochemical; hits give low values | Q15475+O00167 | activity change, % (no concentration beside the values); in the data active means activity change below about -65%; inconclusive means mostly about -30% to -63%
Target sequence (O00167 whole entry, looked up): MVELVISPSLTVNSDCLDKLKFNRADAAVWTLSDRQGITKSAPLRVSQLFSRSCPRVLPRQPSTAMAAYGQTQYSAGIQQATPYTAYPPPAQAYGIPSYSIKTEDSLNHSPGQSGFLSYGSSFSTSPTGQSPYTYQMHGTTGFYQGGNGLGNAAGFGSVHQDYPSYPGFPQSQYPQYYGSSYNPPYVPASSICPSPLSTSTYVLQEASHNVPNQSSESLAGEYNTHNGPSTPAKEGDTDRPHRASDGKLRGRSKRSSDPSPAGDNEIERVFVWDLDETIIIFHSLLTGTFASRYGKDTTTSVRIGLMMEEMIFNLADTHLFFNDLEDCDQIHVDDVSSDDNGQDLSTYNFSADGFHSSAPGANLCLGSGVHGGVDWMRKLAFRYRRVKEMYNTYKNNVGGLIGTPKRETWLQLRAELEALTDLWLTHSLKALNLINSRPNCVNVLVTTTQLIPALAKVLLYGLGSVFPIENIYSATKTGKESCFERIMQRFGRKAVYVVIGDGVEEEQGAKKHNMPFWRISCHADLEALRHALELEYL
Target sequence (Q15475 whole entry, looked up): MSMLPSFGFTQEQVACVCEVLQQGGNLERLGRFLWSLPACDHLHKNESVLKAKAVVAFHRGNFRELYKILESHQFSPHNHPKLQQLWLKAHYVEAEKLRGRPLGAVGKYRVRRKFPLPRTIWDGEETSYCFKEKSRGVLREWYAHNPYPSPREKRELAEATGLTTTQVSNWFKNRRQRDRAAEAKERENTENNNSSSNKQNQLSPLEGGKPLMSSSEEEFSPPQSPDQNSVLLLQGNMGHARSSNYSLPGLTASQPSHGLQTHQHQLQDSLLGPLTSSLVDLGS
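Six1/Eya2 binding was read as AlphaScreen signal after compounds were pinned into GST-Six1 plus His-tagged Eya2 (5X stock 250/500 nM) in pH 8.0 Tris/NaCl/TCEP buffer, beads added, then incubated 1 h, 37 C, dark.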
IL1B secr inh = inhibitors of inflammasome signaling (IL-1 beta secretion). THP-1 LPS/ATP IL-1B secretion, AlphaLISA, 16 h; hits give low values. activity change, % at 57.5 µM. 360,000 tested, 4.7% active; in the data active means activity change below about -50%; inconclusive means mostly about -30% to -49%
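Secreted IL-1B measured by AlphaLISA bead assay after 16 h compound exposure of THP-1 cells; compounds (final up to 57.5 uM) added 1 h before LPS (250 ng/mL) and ATP (1.25 mM) stimulation; lower signal means less secretion.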
TDP1 block = blocks human tyrosyl-DNA phosphodiesterase 1 | Q9NUW8 | recombinant TDP1, AlphaScreen DNA substrate cleavage | Potency, µM (series often up to 130 µM), for the others: at the top dose activity change, negative = inhibition, most hits filed as inhibitors | 350,000 tested, 0.28% active | AID 485290; further: potency means the concentration at half of the fitted maximal effect; nearly all actives have a fitted effect of over 40% in size
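Recombinant human Tdp1 (E. coli-expressed, 1 nM final) preincubated with compounds 15 min at room temperature, then 5'-biotin/3'-phosphotyrosine-FITC DNA substrate (15 nM final) added for 5 min. AlphaScreen beads (10 ug/ml final) added 10 min; cleavage lowers signal.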
TDP1 cell CPT = growth inhibition of DT40 Tdp1-/-;hTDP1 cells with camptothecin (screen for TDP1 inhibitors). chicken DT40 Tdp1-/-;hTDP1 cells + 20 nM CPT, ATP luminescence, 48 h. Potency, µM (doses to about 46.2 µM), for the others: top-dose activity change, negative = growth inhibition, usual class: inhibitors. 420,000 tested, 12% active. AID 686979; further: potency means the concentration at half of the fitted maximal effect; nearly all actives have a fitted effect of over 55% in size
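Cell growth measured by CellTiter-Glo luminescence after a minimum 48 h, 37 C compound exposure with 20 nM CPT in Tdp1-knockout DT40 cells stably expressing hTDP1, seeded 400/well; qHTS titration format.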
TDP1 cell noCPT = qHTS for Inhibitors of human tyrosyl-DNA phosphodiesterase 1 (TDP1): qHTS in cells in absence of CPT; DT40 Tdp1-/- hTDP1 cells, no CPT, ATP luminescence, 48 h; 420,000 tested, 15% active; Potency, µM (doses to about 46.2 µM), for the others: top-dose activity change, negative = growth inhibition, most hits filed as inhibitors; further: potency means the concentration at half of the fitted maximal effect; nearly all actives have a fitted effect of over 55% in size
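Camptothecin absent (DMSO only). Human TDP1-complemented DT40 knockout cells, 400 cells/well, 37 °C for minimum 48 hr; ATP measured via CellTiter-Glo, 30 min dark incubation, luminescence.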
CtBP-E1A inh = blocks the CtBP interaction with E1A | AlphaScreen GST-E1A/His-CtBP binding, 1536-well; hits give low values | 340,000 tested, 0.49% active | AID 651724 | activity change, % (concentration not given with the values); in the data active means activity change below about -65%; inconclusive means mostly about -30% to -63%
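GST-E1A and His-tagged CtBP (125 nM each as 5X stock) were preincubated with pin-transferred compound for 2 h at 37 °C in the dark, then glutathione donor and nickel acceptor beads were added for 1 h before AlphaScreen reading.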
The depositor's hits bear a star; ? = inconclusive; nt = no result given; ! = not confirmed by another sample; [ ] = another dose, or the depositor's remark. An excerpt weighted towards active compounds, which were near 18% of everything screened. Unless noted, the call rests on the fitted dose curve; in most records, active means well fitted curve in the direction sought with a large enough effect; inconclusive means small, poorly fitted or top-dose-only effect, or another doubt; inactive means no such curve, though single readings can be large; an effect the other way counts as inactive or inconclusive. On the % scale 0 is the no-effect control and ±100 the full control effect.

SMILES	Six1-Eya2 blk	IL1B secr inh	TDP1 block	TDP1 cell CPT	TDP1 cell noCPT	CtBP-E1A inh
COC(=O)c1ccc(CSc2nnc3sc4ccccc4n23)o1	-7.2	-6.4	-1.0%	-26.8%	?	-3.0
CC(C)NC(=O)c1ccc(N(Cc2ccccc2)S(C)(=O)=O)cc1	-3.0	-0.8	3.0%	1.2%	1.5%	-2.8
Cc1onc(-c2c(F)cccc2Cl)c1C(=O)N(C)CCc1ccccn1	3.6	5.6	3.4%	6.0%	-0.6%	-15.7
COc1ccccc1-c1ccnc(-n2ncc(C(=O)N3CCN(C(C)C)CC3)c2-c2ccco2)n1	nt	nt	nt	8.2%[9.04 µM]	-9.6%	nt
COc1ccc(C(C(=O)NC2CCCCC2)N(C(=O)c2ccco2)c2ccccc2C(C)=O)cc1 (configuration not stated)	-7.8	-14.4	nt	-1.0%	?	5.5
CC(Oc1ccccc1)C(=O)N/N=C/c1ccccn1 (configuration not stated)	-3.4	6.4	5.0%	?	-6.6%	-15.1
O=C(Oc1ccc(C(=S)N2CCOCC2)cc1)c1cc([N+](=O)[O-])cc([N+](=O)[O-])c1	-1.5	9.2	nt	-3.7%	-6.3%	10.7
CCOc1ccc(N(CC(=O)NC2CCCCC2)S(=O)(=O)c2ccccc2)cc1	0.2	-15.2	-18.6%	-3.9%	?	0.0
CN1CCN(c2ccc(S(=O)(=O)N3CCCCC3)cc2NC(=O)Cc2c(F)cccc2Cl)CC1	-13.2	-17.4	nt	?	?	-1.2
Cc1ccc(-c2nnn(CC(=O)N(Cc3ccc(F)cc3)C(C(=O)NC3CCCC3)c3ccncc3)n2)o1 (configuration not stated)	4.1	-4.1	5.0%	-4.1%	-25.5%	-0.2
COC(=O)c1cc(Cl)ccc1NC(=O)CSc1ncc(S(=O)(=O)c2ccc(Br)cc2)c(=O)[nH]1	nt	nt	6.4%	6.7%	-3.0%	nt
COc1ccc2oc(=O)c(-c3nnc(N)s3)cc2c1	?	-84.2*	-10.0%	1.0%	-26.9%	-29.0
CC1CCN(c2nc3nonc3nc2Nc2ccc(F)cc2)CC1	-2.6	-76.0*	4.8%	13.3%	?	-5.5
COc1ccccc1N1CCN(C(=O)c2sc3nc4n(c(=O)c3c2C)CCC4)CC1	-1.0	-2.9	1.6%	1.4%	7.0%	-7.1
Fc1cccc(Cl)c1C1Nc2cccc3cccc(c23)N1	-3.8	-5.2	9.4%	23.1µM*	20.6µM*	nt
Cc1ccc(NC(=O)NCCN2CCCCC2)cc1Cl	-1.0	?	1.7%	-26.4%	-29.7%	2.6
Oc1ccccc1C=NN=CC=Cc1ccccc1	-4.3	-8.8	nt	?	?	3.4
O=C(CSc1nnc(-c2cccs2)o1)Oc1ccc(Cl)cc1	nt	nt	5.7%	-2.4%	-4.2%	nt
Cc1cccc(N2CCN(C(=O)CNC(=O)c3cccc([N+](=O)[O-])c3)CC2)c1C	-1.2	-8.5	5.9%	?	18.4µM*	-1.5
O=C(CN1C(=O)NC2(CCCc3ccccc32)C1=O)Nc1cccc(S(=O)(=O)N2CCCCC2)c1 (configuration not stated)	-21.2	-1.7	7.9%	?	16.4µM*	0.4
O=C(Nc1ccc(Cl)c(Cl)c1)C1C2C=CC3(O2)C1C(=O)N(CCN1CCCCC1)C3C(=O)NC1CCCCC1 (configuration not stated)	-4.7	-81.0*	1.7%	?	?	0.6
Cc1nc2ccccc2c(=O)n1NCc1cc(Br)cs1	-2.6	0.0	0.9%	?	14.6µM*	-6.5
CC1=CC(=O)C(C(C)C)=C/C1=N\OC(=O)c1cccc2nc(C)oc12	3.1	1.0	1.8%	?	20.6µM*	3.5
Cc1ccc(C(NC(=O)N2CCOCC2)=C(Cl)Cl)cc1F	-2.6	-100.9*	2.4%	6.51µM*	16.4µM*	11.2
Cc1cc(C(=O)N2CCN(c3ccc(C(F)(F)F)cn3)CC2)c(C)o1	-2.7	-12.4	2.9%	?	10.3µM*	nt
SMILES	Six1-Eya2 blk	IL1B secr inh	TDP1 block	TDP1 cell CPT	TDP1 cell noCPT	CtBP-E1A inh
COc1ccc(C(=O)OCC(=O)c2c(N)n(C)c(=O)n(C)c2=O)cc1OC	1.6	-1.5	1.2%	4.3%	0.1%	0.0
Cc1ccccc1Oc1nc(-c2ccccn2)nc2ccccc12	?	?	2.9%	4.11µM*	5.17µM*	-22.6
C=CC[n+]1c(/C=C/c2ccc(OC(C)=O)c(OC)c2)ccc2ccccc21	-1.9	-98.6*	nt	7.31µM*	11.6µM*	nt
Cc1cc(NCCN2CCOCC2)c2ccc3ccccc3c2n1	-20.7	-82.2*	-6.0%	?	?	-14.2
CC(=O)c1c(O)cc(C)n(Nc2nc(C)cc(C)n2)c1=O	?	84.5	8.7%	18.4µM*	?	?
O=C(NCC(=O)N1CCN(Cc2ccc3c(c2)OCO3)CC1)c1ccccc1F	0.2	13.7	-0.4%	31.5%	-1.2%	4.8
CC(C)CNS(=O)(=O)c1ccc(CCC(=O)N2CCN(Cc3ccc4c(c3)OCO4)CC2)cc1	0.8	?	0.0%	13µM*	18.4µM*	-0.8
COc1ccc(-c2nc3cc(C(C)C)ccc3o2)cc1NC(=O)c1ccccc1[N+](=O)[O-]	nt	nt	7.1%	8.2µM*	10.3µM*	nt
O=C(NCCCN1CCOCC1)c1cccc(S(=O)(=O)N2CCc3ccccc3C2)c1	5.6	-3.8	4.2%	?	?	-5.7
COc1ccc(-c2cc(C(=O)N3CCCC3)c3ccccc3n2)cc1	-2.8	0.0	1.5%	2.9%	6.2%	-7.8
CCC(Cc1c(I)cc(I)c(N)c1I)C(=O)O (configuration not stated)	0.2	66.7	7.7%	4.5%	9.03µM*!	-11.2
CC(C)c1ccc(NC(=O)CSc2nc(=O)n(Cc3ccccn3)c3c2CCC3)cc1	nt	nt	-2.6%	23.1µM*	18.4µM*	nt
Cc1ccc(/C=C/C(=O)Nc2nnc(C)s2)o1	-6.4	0.0	-2.6%	-8.9%	-8.4%	3.0

Bioassay records as filed in PubChem.
